Out of some 48,000 compounds screened, about 13,000 (27%) showed an effect of 50% or more. The list shows a part of the results.
System: Wolbachia pipientis
Assay: Anti-Wolbachia Cell-Based Screen
Format: functional
Parameters: scale not given: in the data most compounds retested in dose-response had high values
Conditions: 5 µM

In order of rising “Percent Effect” value:
1. Cc1cc(Br)oc1C(=O)N1CCC(N(C)C)CC1  -50.6%
2. CC(C)c1noc(CCC(=O)Nc2cc(C(F)(F)F)c[nH]c2=O)n1  -36.07%
3. CCC(C)N(Cc1cccnc1)Cc1cc2c(cc1Cl)OCO2 (configuration not stated)  -26.91%
4. Cc1ccoc1C(=O)N1CCC(n2cc(-c3ccsc3)nn2)CC1  -24.55%
5. Clc1ccc2oc(C3CCN(Cc4cccnc4)CC3)nc2c1  -21.47%
6. O=C(c1ncoc1-c1ccco1)N1CCCN(c2nccs2)CC1  -20.95%
7. CC(C)NC(=O)[C@H]1C[C@@H]2CN(C(=O)NC(C)C)C[C@H]1O2  -20.07%
8. O=C1CN(C(=O)CC2C(=O)NCCN2CC2CCCCC2)CCN1 (configuration not stated)  -19.63%
9. CCC(Nc1cccc(OC)c1)C(=O)N(CCOC)Cc1cnn(C)c1 (configuration not stated)  -17.99%
10. CCN(CCCNC(=O)c1ccc(C)[nH]c1=O)S(C)(=O)=O  -16.03%
11. CCN(CCN1CCOCC1)C(=O)c1cccnc1  -15.37%
12. CN(Cc1nc(-c2ccccc2)c[nH]1)C(=O)NCC(=O)NC(C)(C)C  -12.98%
13. Cc1cc(C(=O)N2CCc3c(ncnc3N3CCOCC3)C2)[nH]n1  -12.68%
14. c1cncc(-c2ccnn2CN2CCOCC2)c1  -10.55%
15. CCNC(=O)N1CCC2(C1)c1ccccc1S(=O)(=O)N2CCC(C)C (configuration not stated)  -10.03%
16. CC(C)NC(=O)N1C[C@H]2C[C@H](C(=O)NCc3ccccc3)[C@@H](C1)O2  -9.895%
17. COc1cccc(N2CCC(CNC(=O)CN3CSCC3=O)C2)c1 (configuration not stated)  -9.493%
18. Cc1ccccc1OCCC(=O)N1CCCC(n2cncn2)C1 (configuration not stated)  -9.445%
19. CCc1ccc(NC(=O)N2C[C@H]3C[C@H](C(=O)NC)[C@@H](C2)O3)cc1  -8.923%
20. CN(Cc1c(F)cccc1Cl)C(=O)c1cnn(CCN2CCOCC2)c1  -8.866%
21. CS(=O)(=O)N1CCOCC2(CCN(c3cnccn3)CC2)C1  -8.044%
22. CC(C(=O)N1CCN(CCOc2ccccc2)CC1)n1cncn1 (configuration not stated)  -7.881%
23. CN(C)Cc1n[nH]c2c1CCN(Cc1cccs1)C2.O=C(O)C(F)(F)F.O=C(O)C(F)(F)F  -7.744%
24. Clc1ccc(OCCN2CCN(CCn3cncn3)CC2)cc1  -7.454%
25. Cc1ccc(-c2cc(C(=O)NCCCc3csc(N)n3)[nH]n2)s1  -6.732%
26. COc1ccc2c(c1)C(C(=O)N(C)CCn1ccnc1C)CC(=O)N2 (configuration not stated)  -6.574%
27. Cc1occc1CNC(=O)C1CCCN1C(=O)C1CC1 (configuration not stated)  -6.321%
28. O=C(Cn1c(=O)n(Cc2ccco2)c2ncccc21)NC1CCCCC1  -5.913%
29. COCCN1CCCC2(CCN(c3nccnc3N(C)C)C2)C1=O (configuration not stated)  -5.787%
30. O=C1N(c2ccc(F)cc2)Cc2nc(=O)n(Cc3cccc(Cl)c3)n21  -4.998%
31. Cc1cc(C)cc(OCCC(=O)N2CCCC(n3cncn3)C2)c1 (configuration not stated)  -4.983%
32. CCN(CCc1nccs1)C(=O)c1ccco1  -4.795%
33. O=C(Cn1c(=O)n(Cc2ccco2)c2ncccc21)Nc1ccccn1  -4.791%
34. CC1=C[C@@H](CN2CCN(C)CC2)[C@H](C(C)C)C[C@H]1Cc1nnc(C)o1  -4.667%
35. Cc1n[nH]c(C)c1CCC(=O)NC1CCCN(c2ccccc2F)C1 (configuration not stated)  -4.293%
36. O=C(NC1CC1)[C@H]1C[C@H]2OCC[C@H]2N(Cc2ccco2)C1  -4.068%
37. Cc1nn(C(C)(C)C)c(=O)n1CC(=O)NC(C)(C)C  -3.979%
38. CS(=O)(=O)N1CCc2[nH]cnc2C12CCN(C(=O)c1ccccc1)CC2  -3.54%
39. CN1C[C@@H](NC(=O)C2CC2)C[C@H]1c1nc(-c2cnccn2)no1  -3.142%
40. CC(C)Nc1nc2c(c(N(C)C)n1)CCN(C(=O)c1cc[nH]n1)CC2  -2.807%
41. CCN(C)C(=O)c1ccc2c(c1)C(c1nc[nH]n1)CN2S(C)(=O)=O (configuration not stated)  -2.777%
42. Cc1nocc1C(=O)N1CCc2c(CN(C)C(C)C)n[nH]c2C1  -1.781%
43. O=C(CCCn1ccnc1)N[C@H]1CN(C2CCCC2)C[C@@H]1C1CC1  -1.542%
44. O=C(c1ccsc1)N1CCc2c(CN3CCCC3)n[nH]c2C1  -0.6462%
45. CN(Cc1cn2c(n1)CN(C(=O)c1ccc[nH]1)CC2)Cc1ccco1.O=C(O)C(F)(F)F  -0.5876%
46. CCc1cnc(N2C[C@H]3C[C@H](C(=O)NC4CCC4)[C@@H](C2)O3)nc1  -0.2357%
47. COc1cccc(CN2CCCC2c2c(C)nn(C)c2C)c1 (configuration not stated)  0.6284%
48. CCC[C@H]1CN(S(C)(=O)=O)C[C@@H]1NC(=O)CCCn1ccnc1  0.7566%
49. Cc1cccc(C)c1OCCC(=O)N1CCC(c2nncn2C)CC1  0.8719%
50. CC(C)CCN1CC2(CCN(C(=O)C3(C)CC3)CC2)OC1=O  1.386%
51. Cc1ccn2ncc(C(=O)N3CCCC(c4cc(C)[nH]n4)C3)c2n1 (configuration not stated)  1.6%
52. COC(=O)c1ccc(OC)c(CN2CCN(CC(C)C)C(=O)C2C)c1 (configuration not stated)  1.65%
53. Cn1nc(C2CCN(CC(=O)NC3CC3)CC2)n(-c2ccccc2)c1=O  1.77%
54. COCC(=O)N1CCC2(CC1)c1ccccc1[C@@H](N1CCSCC1)[C@@H]2O  1.916%
55. CCCN(Cc1cccnc1)C(=O)C1CCN(Cc2ccco2)CC1  2.103%
56. CCc1noc(C(C)SCCS(C)(=O)=O)n1 (configuration not stated)  3.138%
57. Cc1cc(C#N)ccc1S(=O)(=O)N1CCN(C)Cc2ccccc21  3.182%
58. COCC(C)(O)CNC(=O)Nc1cccc(OC)c1OC (configuration not stated)  4.697%
59. FC1(F)CCN(c2ccccc2)CC12CCN(c1ncccn1)C2 (configuration not stated)  4.725%
60. COc1ccccc1N1CCN(C(=O)Cn2nc(C)c(C)c2C)C(C)C1 (configuration not stated)  5.362%
61. COC(=O)c1ccc(CNC(C)(C)c2ccccc2OC)o1  5.551%
62. CC(=O)N1CCc2c(nc(N(C)C)nc2NCc2cccs2)C1  5.703%
63. OCC(O)CSCc1nnc(-c2cccc(F)c2)o1 (configuration not stated)  6.518%
64. O=C1CC(c2cccnc2)c2c(c(C(=O)O)cn2-c2ccccc2)N1 (configuration not stated)  6.777%
65. COc1ccccc1OC1CCN(C(=O)CCCn2ccnc2)CC1  6.898%
66. O=C1O[C@@H]2CN(Cc3cccnc3)C[C@@H]2N1CCCN1CCOCC1  7.451%
67. CCCN1CCC2(C1)c1ccccc1S(=O)(=O)N2Cc1ccc(F)cc1 (configuration not stated)  8.528%
68. O=C(NCc1cccc(F)c1)NC1CCCN(c2ncccn2)C1 (configuration not stated)  12.98%
69. COc1cccc(CC2CCCN2CCCO)c1 (configuration not stated)  13.01%
70. FC(F)(F)Oc1ccc(CN2CCCC(n3cncn3)C2)cc1 (configuration not stated)  13.2%
71. Cc1ccc(Cl)cc1N1CCC(CNC(=O)CCn2ccnc2)C1 (configuration not stated)  19.22%
72. CC(C)CCN1N=C(C(=O)N2CCCCCC2)S(=O)(=O)c2ccccc21  20.76%
73. Cn1ncc2cnn(CC(O)COc3cccc4[nH]ccc34)c2c1=O (configuration not stated)  26.41%
74. COc1cccc(CN2CCCCC2c2n[nH]cc2-c2cc(C)no2)c1.Cl (configuration not stated)  78.4%
75. CC(=O)N1CCC2(C1)c1ccccc1S(=O)(=O)N2CCC(C)C (configuration not stated)  83.1%
76. O=C(CCCn1ccnc1)NC1CCCN(c2ccccc2Cl)C1 (configuration not stated)  86.14%
77. CC(C)CCN1C2(CCN(C(=O)C3(C)CC3)C2)c2ccccc2S1(=O)=O (configuration not stated)  92.1%
78. CCN(CC)C(=O)Cn1c(=O)n(Cc2ccco2)c2ncccc21  92.26%
79. c1ccc(OCCN2CCC(n3cncn3)CC2)cc1  93.12%
80. CC(C)N(C)Cc1n[nH]c2c1CCN(C(=O)c1cc[nH]n1)C2  93.85%
81. COCC(=O)N1CCC2(C1)c1ccccc1S(=O)(=O)N2CC1CC1 (configuration not stated)  95.12%
82. CC(C)(C)NC(=O)Cn1c(=O)n(Cc2ccco2)c2ncccc21  95.67%
83. CC(C)CCN1C2(CCN(C(=O)CN(C)C)C2)c2ccccc2S1(=O)=O.O=C(O)C(F)(F)F (configuration not stated)  95.71%
84. CSc1ccc(OCCN2CCC(n3cncn3)CC2)cc1  98.24%
85. COCC(=O)N1CCC2(C1)c1ccccc1S(=O)(=O)N2C (configuration not stated)  99.03%
86. CC(C)N(C)Cc1n[nH]c2c1CCN(C(=O)c1ccc[nH]1)C2.O=C(O)C(F)(F)F  99.94%
87. CCc1ccc(NC(=O)N2C[C@H]3C[C@H](C(=O)NC(C)C)[C@@H](C2)O3)cc1  101%
88. Cc1cc(C(=O)N2CCc3c(CN(C)C(C)C)n[nH]c3C2)[nH]n1  101.7%
89. Clc1cc(Cl)cc(OCCN2CCC(n3cncn3)CC2)c1  103.8%
90. CC(C)CCN1C2(CCN(c3ncccn3)C2)c2ccccc2S1(=O)=O (configuration not stated)  105.2%
91. CC1(C)O[C@@](C)([C@H]2CC3(CCN(c4cnccn4)CC3)CO2)CC[C@@H]1O  106.3%
92. CC(C)CCN1C2(CCN(C(=O)N(C)C)C2)c2ccccc2S1(=O)=O (configuration not stated)  108.8%
93. COCC(=O)N1CCC2(C1)c1ccccc1S(=O)(=O)N2CCC(C)C (configuration not stated)  110.5%
94. Cc1cc(F)ccc1N1CCCC(NC(=O)CCc2ccncc2)C1 (configuration not stated)  111.2%
95. Cc1cc(F)ccc1N1CCCC(NC(=O)CCCn2ccnc2)C1 (configuration not stated)  114.8%
96. Cc1cccc(C)c1OCCCN1CCC(n2cncn2)CC1  115.1%
97. O=C(Cn1c(=O)n(Cc2ccco2)c2ncccc21)NC1CC1  115.8%
98. CCc1ccc(NC(=O)N2C[C@H]3C[C@H](C(=O)NC4CCC4)[C@@H](C2)O3)cc1  117.1%
99. O=C(Cn1c(=O)n(Cc2ccco2)c2ncccc21)NC1CCCC1  120%
100. Clc1ccc(CN(CCN2CCOCC2)Cc2cccnc2)c(Cl)c1  143.8%
101. Clc1cccc(Cl)c1CN(CCCN1CCOCC1)Cc1cccnc1  149.3%
102. Clc1ccc(CN(CCN2CCOCC2)Cc2cccnc2)cc1Cl  180.4%
